In assay [1] the target is Glucocorticoid receptor (Homo sapiens) (UniProt P04150). The assay can be described thus: ATG_GR_TRANS: Attagene TRANS-FACTORIAL HepG2 Assay for human Glucocorticoid Receptor (GR) (AID 2282978; active = hit-call score of the fitted dose curve at least 0.9, where 1 is the maximum;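 also: activators score as hits since higher reporter transcript over DMSO is fitted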). The conditions noted are these: HepG2 Attagene TRANS GR reporter, mRNA transcription. In outline: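 In this trans-factorial format, exogenous NR-GAL4 chimeric proteins in transfected HepG2 cells regulate GAL4-UAS reporter transcription. After 24 h treatment, reporter mRNA induction relative to DMSO is read by RT-PCR and capillary electrophoresis.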
Glucocorticoid receptor (Homo sapiens), sequence (P04150 whole entry, looked up, the tested form may be a part): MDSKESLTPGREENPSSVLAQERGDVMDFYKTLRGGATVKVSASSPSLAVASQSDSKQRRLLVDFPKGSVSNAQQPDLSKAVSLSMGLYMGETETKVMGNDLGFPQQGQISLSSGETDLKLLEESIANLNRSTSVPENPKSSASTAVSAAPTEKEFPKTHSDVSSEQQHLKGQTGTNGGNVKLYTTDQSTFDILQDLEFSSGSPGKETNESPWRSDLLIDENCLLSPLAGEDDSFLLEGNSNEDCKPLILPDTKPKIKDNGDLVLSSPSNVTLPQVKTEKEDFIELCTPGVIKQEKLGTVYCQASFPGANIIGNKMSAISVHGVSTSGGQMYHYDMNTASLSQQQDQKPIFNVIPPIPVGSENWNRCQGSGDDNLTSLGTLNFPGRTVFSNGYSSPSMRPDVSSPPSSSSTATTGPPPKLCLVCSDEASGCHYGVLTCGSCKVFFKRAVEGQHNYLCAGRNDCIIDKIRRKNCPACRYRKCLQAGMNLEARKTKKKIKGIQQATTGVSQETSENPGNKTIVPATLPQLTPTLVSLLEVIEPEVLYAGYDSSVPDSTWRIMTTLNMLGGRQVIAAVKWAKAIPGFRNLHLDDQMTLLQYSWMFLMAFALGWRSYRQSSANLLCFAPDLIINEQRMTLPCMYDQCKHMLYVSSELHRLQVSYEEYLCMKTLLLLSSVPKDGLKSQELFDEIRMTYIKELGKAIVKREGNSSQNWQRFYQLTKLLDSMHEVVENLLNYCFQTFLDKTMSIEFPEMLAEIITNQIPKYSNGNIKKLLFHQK

In assay [2] the target is Bile acid receptor (Homo sapiens) (UniProt Q96RI1). The assay can be described thus: ATG_FXR_TRANS: Attagene TRANS-FACTORIAL HepG2 Assay for Farnesoid X Receptor (FXR) (AID 2282979; active = hit-call score of the fitted dose curve at least 0.9, where 1 is the maximum;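 also: hits raise reporter mRNA above DMSO so AC50 marks FXR activation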). The conditions noted are these: HepG2 Attagene TRANS FXR-GAL4 reporter transcription. In outline:
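HepG2 cells transiently transfected with reporter constructs in which a chimeric FXR-GAL4 protein drives a GAL4-UAS reporter; 24 h compound exposure. Reporter mRNA measured by RT-PCR, FAM labelling, HpaI digestion and capillary electrophoresis; gain-of-signal versus DMSO.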

The target in assay [3] is Hepatocyte nuclear factor 4-alpha (Homo sapiens) (UniProt P41235). The assay can be described thus: ATG_HNF4a_TRANS: Attagene TRANS-FACTORIAL HepG2 Assay for human Hepatocyte Nuclear Factor 4 alpha (HNF4a) (AID 2282982; active = hit-call score of the fitted dose curve at least 0.9, where 1 is the maximum). The conditions noted are these: HepG2 HNF4a transactivation reporter, mRNA readout. A digest of the protocol:
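Cells used were human HepG2, transiently carrying GAL4-UAS reporter units read out against exogenous NR-GAL4 chimeras. Reporter transcript levels after 24 h dosing were quantified by fluorescent RT-PCR and capillary electrophoresis.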

The nature of assay [4]: ATG_M_32_TRANS: Attagene TRANS-FACTORIAL HepG2 Assay for M32 Transcription Factor (Internal Marker) (AID 2282984; active = hit-call score of the fitted dose curve at least 0.9, where 1 is the maximum). The conditions noted are these: HepG2 Attagene TRANS M32 internal marker reporter. A digest of the protocol:
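Human hepatoma HepG2, transient MRTU transfection, 24 h treatment. RNA → RT-PCR → fluorescent primer extension → HpaI digest (2 h, 37 C) → CE. Positive-direction fit vs DMSO.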

Assay [5] deals with Nuclear receptor subfamily 4 group A member 2 (Homo sapiens) (UniProt P43354). The assay can be described thus: ATG_NURR1_TRANS: Attagene TRANS-FACTORIAL HepG2 Assay for human Nuclear Receptor Related Protein 1 (NURR1) (AID 2282985; active = hit-call score of the fitted dose curve at least 0.9, where 1 is the maximum). The conditions noted are these: HepG2 Attagene TRANS reporter, mRNA readout. In outline:
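After 24 h chemical dosing, total RNA from transiently transfected HepG2 cells was reverse-transcribed and reporter cDNA PCR-amplified, FAM-labelled and analysed by capillary electrophoresis. Activity fitted in positive direction, DMSO as negative control.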

The target of assay [6] is Transcriptional activator Myb (Homo sapiens) (UniProt P10242). The assay can be described thus: ATG_Myb_CIS: Attagene CIS-FACTORIAL HepG2 Assay for human Myeloblastosis (Myb) Proto-Oncogene Transcription Factor (AID 2282986). Conditions: HepG2 Attagene CIS-FACTORIAL Myb reporter transcription; actives raise or lower the signal. A digest of the protocol:
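Steps: transfect HepG2 with cis-regulated reporter units; dose with chemical for 24 h; isolate RNA, reverse-transcribe, PCR-amplify and FAM-label reporter sequences; digest with HpaI; resolve by capillary electrophoresis. Activity fitted in both directions relative to DMSO.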

Assay [7] has as its target Nuclear respiratory factor 1 (Homo sapiens) (UniProt Q16656). The assay can be described thus: ATG_NRF1_CIS: Attagene CIS-FACTORIAL HepG2 Assay for human Nuclear Respiratory Factor 1 (NRF1) Orphan Gene (AID 2282987). Conditions: HepG2 NRF1 cis-element reporter, Attagene multiplex; actives raise or lower the signal. In outline:
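Fluorescence intensity of labelled reporter cDNA fragments, resolved by capillary electrophoresis, served as readout for NRF1 cis-element activity. Transiently transfected HepG2 cells were dosed for 24 hours; activity in either direction was fitted against DMSO negative control.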

Assay [8] in a line: ATG_NFI_CIS: Attagene CIS-FACTORIAL HepG2 Assay for human Nuclear Factor I (NFI) (AID 2282989). Conditions: HepG2 cis-regulatory reporter, NFI response element transcription; actives raise or lower the signal. In outline:
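Endogenous TF activity in HepG2 cells transiently transfected with cis-element-driven multiplexed reporter units, read 24 h after dosing. Reporter mRNA quantified by RT-PCR, 6-FAM labelling, HpaI digestion and capillary electrophoresis; bidirectional fit versus DMSO.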

The target in assay [9] is Myc proto-oncogene protein (Homo sapiens) (UniProt P01106). The assay can be described thus: ATG_Myc_CIS: Attagene CIS-FACTORIAL HepG2 Assay for human Myelocytomatosis (Myc) Proto-Oncogene Transcription Factor (AID 2282990). The conditions noted are these: HepG2, Attagene cis-reporter transcription factor activity; actives raise or lower the signal. A digest of the protocol: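 HepG2 cells transiently transfected with multiple cis-promoter-driven reporter transcription units, so endogenous TF activity is read. After 24 h compound exposure, reporter mRNA was quantified by RT-PCR, 6-FAM labelling, HpaI digestion and capillary electrophoresis; bidirectional fit versus DMSO.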
Myc proto-oncogene protein (Homo sapiens), sequence (P01106 whole entry, looked up): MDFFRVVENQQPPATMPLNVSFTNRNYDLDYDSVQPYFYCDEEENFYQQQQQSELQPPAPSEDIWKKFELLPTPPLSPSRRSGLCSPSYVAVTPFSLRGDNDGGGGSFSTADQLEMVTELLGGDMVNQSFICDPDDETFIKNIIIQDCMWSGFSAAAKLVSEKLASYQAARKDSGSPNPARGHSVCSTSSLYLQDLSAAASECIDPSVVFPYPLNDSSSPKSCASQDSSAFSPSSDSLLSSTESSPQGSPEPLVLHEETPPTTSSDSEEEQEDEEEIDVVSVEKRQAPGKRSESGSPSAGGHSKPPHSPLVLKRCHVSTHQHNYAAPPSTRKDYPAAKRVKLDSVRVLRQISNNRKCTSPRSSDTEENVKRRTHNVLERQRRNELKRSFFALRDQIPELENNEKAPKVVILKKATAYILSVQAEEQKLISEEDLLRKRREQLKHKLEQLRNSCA

The nature of assay [10]: ATG_NF_kB_CIS: Attagene CIS-FACTORIAL HepG2 Assay for human Nuclear Factor Kappa B (NF-kB) (AID 2282991). Conditions: HepG2 Attagene cis-factorial NF-kB reporter mRNA; actives raise or lower the signal. A digest of the protocol:
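Endogenous transcription factor activity in HepG2 was captured via cis-regulated reporter constructs; after 24 h dosing, reporter mRNA was reverse-transcribed, amplified, fluorescently labelled and sized by capillary electrophoresis, with activity fitted bidirectionally relative to DMSO.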

Assay [11] is described as follows: ATG_NRF2_ARE_CIS: Attagene CIS-FACTORIAL HepG2 Assay for human Nuclear Factor Erythroid 2 Related Factor 2 (NFR2) response to Antioxidant Response Elements (ARE) (AID 2282992).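 As to AC50: reporter mRNA level measured by RT-PCR and capillary electrophoresis fluorescence.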 The conditions noted are these: HepG2 Attagene ARE/NRF2 reporter, transcription factor activity; actives raise or lower the signal. In outline:
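HepG2 cells transiently transfected with multiplexed cis-element reporter constructs, 24 h after chemical dosing; reporter mRNA quantified by RT-PCR, fluorescent primer extension, HpaI digestion and capillary electrophoresis. Bidirectional fit relative to DMSO.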

Assay [12] is described as follows: ATG_Oct_MLP_CIS: Attagene CIS-FACTORIAL HepG2 Assay for human Octamer-Binding Transcription Factor (Oct) (AID 2282993). The conditions noted are these: HepG2 Attagene cis-factorial Oct reporter, mRNA; actives raise or lower the signal. In outline: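 HepG2 cells transiently transfected with cis-element-driven reporter transcription units (endogenous TF activity); 24 h compound exposure. Reporter mRNA quantified by RT-PCR, 6-FAM labelling, HpaI digestion and capillary electrophoresis; bidirectional fit versus DMSO baseline.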

For assay [13], the target named is Cellular tumor antigen p53 (Homo sapiens) (UniProt P04637). The assay can be described thus: ATG_p53_CIS: Attagene CIS-FACTORIAL HepG2 Assay for human p53 Transcription Factor (AID 2282994). The conditions noted are these: HepG2 p53 cis-element reporter, Attagene mRNA; actives raise or lower the signal. A digest of the protocol: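 HepG2 cells transiently transfected with cis-regulated multiple reporter transcription units, dosed 24 h. Reporter mRNA measured by RT-PCR, 6-FAM primer extension, HpaI digestion and capillary electrophoresis; bidirectional fit relative to DMSO.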
Cellular tumor antigen p53 (Homo sapiens), sequence (P04637 whole entry, looked up): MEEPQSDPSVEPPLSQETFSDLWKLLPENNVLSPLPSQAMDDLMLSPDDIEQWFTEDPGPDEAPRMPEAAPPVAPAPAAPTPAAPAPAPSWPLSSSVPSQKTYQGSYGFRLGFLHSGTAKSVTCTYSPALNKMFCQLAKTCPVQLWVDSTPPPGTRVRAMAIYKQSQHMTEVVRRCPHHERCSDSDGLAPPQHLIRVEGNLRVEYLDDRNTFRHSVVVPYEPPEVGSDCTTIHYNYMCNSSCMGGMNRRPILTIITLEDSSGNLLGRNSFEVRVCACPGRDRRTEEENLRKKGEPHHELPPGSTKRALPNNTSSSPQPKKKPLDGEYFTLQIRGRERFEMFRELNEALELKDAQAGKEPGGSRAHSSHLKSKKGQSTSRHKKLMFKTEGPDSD

Assay [14] can be described thus: BSK_3C_TissueFactor: BioMAP Diversity Plus: 3C Assay for Tissue Factor Biomarker Activity (AID 2282997). Conditions: BioMAP 3C HUVEC, tissue factor biomarker readout; actives raise or lower the signal. In outline:
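Primary human umbilical vein endothelial cells in the 3C system were exposed to test chemical for 24 h, then Tissue Factor measured by ELISA. Activity was fitted bidirectionally against DMSO as negative control and baseline.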

Assay [15] in a line: BSK_3C_uPAR: BioMAP Diversity Plus: 3C Assay for Urokinase-type plasminogen activator receptor (uPAR) Biomarker Activity (AID 2282998). Conditions: BioMAP 3C HUVEC, uPAR biomarker ELISA; actives raise or lower the signal. In outline: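 Primary human umbilical vein endothelial cells, 3C system; surface uPAR measured by ELISA 24 h after dosing. Cytotoxicity via SRB total protein in parallel cultures; bidirectional fit against DMSO.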

A short description of assay [16]: BSK_3C_VCAM1: BioMAP Diversity Plus: 3C Assay for Vascular cell adhesion molecule 1 (VCAM1) Biomarker Activity (AID 2282999). The conditions noted are these: BioMAP 3C HUVEC, VCAM1 ELISA, cytokine-stimulated; actives raise or lower the signal. A digest of the protocol:
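Human umbilical vein endothelial cells were dosed with compound for 24 h, after which cell-surface VCAM-1 was quantified by ELISA. Bidirectional curve fitting used DMSO as negative control and activity baseline.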

Assay [17] can be described thus: BSK_4H_Eotaxin3: BioMAP Diversity Plus: 4H Assay for Eotaxin 3 Biomarker Activity (AID 2283000).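 Also: CCL26 protein level quantified by ELISA in parallel with SRB cytotoxicity check.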 The conditions noted are these: primary human endothelial cells (HUVEC); actives raise or lower the signal. In outline: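 HUVEC, 24 h post-dose, ELISA for Eotaxin-3/CCL26. Gain or loss of signal fitted bidirectionally vs DMSO baseline.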
The target of assay [18] is Oxysterols receptor LXR-alpha (Homo sapiens) (UniProt Q13133). The assay can be described thus: ATG_LXRa_TRANS: Attagene TRANS-FACTORIAL HepG2 Assay for human Liver X Receptor alpha (LXRa) (AID 2282980; active = hit-call score of the fitted dose curve at least 0.9, where 1 is the maximum). Conditions: HepG2 Attagene TRANS reporter, LXRa transactivation. A digest of the protocol:
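HepG2 cells were transiently transfected with multiplexed reporter units driven by chimeric LXRa–GAL4 fusion proteins, then dosed for 24 h. Reporter mRNA was quantified by RT-PCR, fluorescent labelling and capillary electrophoresis; gain of signal fitted against DMSO baseline.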

Assay [19] can be described thus: ATG_M_06_TRANS: Attagene TRANS-FACTORIAL HepG2 Assay for M06 Transcription Factor (Internal Marker) (AID 2282983; active = hit-call score of the fitted dose curve at least 0.9, where 1 is the maximum). Conditions: HepG2 Attagene TRANS M06 internal marker reporter. A digest of the protocol: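 HepG2 cells transiently transfected with multiplexed GAL4-UAS reporter transcription units; after 24 h compound exposure, reporter mRNA measured by RT-PCR, FAM-labelled primer extension, HpaI digestion and capillary electrophoresis. Gain-of-signal fitted versus DMSO baseline; background control readout.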

Assay [20] has as its target Oxysterols receptor LXR-beta (Homo sapiens) (UniProt P55055). The assay can be described thus: ATG_LXRb_TRANS: Attagene TRANS-FACTORIAL HepG2 Assay for human Liver X Receptor beta (LXRb) (AID 2282981; active = hit-call score of the fitted dose curve at least 0.9, where 1 is the maximum). The conditions noted are these: HepG2 Attagene TRANS GAL4-LXRb reporter, mRNA. In outline:
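In this TRANS format, exogenous chimeric NR-Gal4 protein activity, not endogenous factors, drives reporter expression in transfected human HepG2 cells. Exposure lasted 24 h; reporter mRNA was read by fluorescent capillary electrophoresis.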

Results filed as inconclusive are left out. Active and inactive are the calls of the source. The calls were made as follows, unless noted: active = hit-call score of the fitted dose curve at least 0.9, where 1 is the maximum; inactive = score below 0.9.

Bile acid receptor (Homo sapiens), sequence (Q96RI1 whole entry, looked up, the tested form may be a part): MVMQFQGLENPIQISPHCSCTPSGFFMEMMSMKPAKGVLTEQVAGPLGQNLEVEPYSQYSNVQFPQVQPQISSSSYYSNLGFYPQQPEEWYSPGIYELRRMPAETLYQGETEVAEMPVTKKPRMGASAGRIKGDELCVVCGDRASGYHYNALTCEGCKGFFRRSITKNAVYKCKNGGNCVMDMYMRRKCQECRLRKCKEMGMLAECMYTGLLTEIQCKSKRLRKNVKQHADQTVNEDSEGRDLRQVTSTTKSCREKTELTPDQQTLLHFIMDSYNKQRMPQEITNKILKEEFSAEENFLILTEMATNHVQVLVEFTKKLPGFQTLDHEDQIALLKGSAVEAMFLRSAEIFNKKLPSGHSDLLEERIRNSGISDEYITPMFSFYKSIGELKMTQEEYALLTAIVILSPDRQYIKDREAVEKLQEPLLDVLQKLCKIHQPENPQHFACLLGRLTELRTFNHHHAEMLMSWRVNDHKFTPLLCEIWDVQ
Nuclear respiratory factor 1 (Homo sapiens), sequence (Q16656 whole entry, looked up, the tested form may be a part): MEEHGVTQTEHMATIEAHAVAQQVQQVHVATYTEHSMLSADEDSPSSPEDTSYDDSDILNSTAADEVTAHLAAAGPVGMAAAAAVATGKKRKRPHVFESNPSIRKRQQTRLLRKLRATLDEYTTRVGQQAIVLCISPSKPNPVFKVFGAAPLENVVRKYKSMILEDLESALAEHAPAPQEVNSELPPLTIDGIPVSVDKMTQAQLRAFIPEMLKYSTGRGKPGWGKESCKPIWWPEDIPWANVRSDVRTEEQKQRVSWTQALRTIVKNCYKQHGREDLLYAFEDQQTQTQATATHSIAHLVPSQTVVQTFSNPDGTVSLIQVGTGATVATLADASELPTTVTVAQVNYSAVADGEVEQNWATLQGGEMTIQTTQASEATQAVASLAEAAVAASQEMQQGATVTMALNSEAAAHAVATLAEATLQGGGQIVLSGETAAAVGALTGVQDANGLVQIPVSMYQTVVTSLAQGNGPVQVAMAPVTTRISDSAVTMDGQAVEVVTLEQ
Transcriptional activator Myb (Homo sapiens), sequence (P10242 whole entry, looked up): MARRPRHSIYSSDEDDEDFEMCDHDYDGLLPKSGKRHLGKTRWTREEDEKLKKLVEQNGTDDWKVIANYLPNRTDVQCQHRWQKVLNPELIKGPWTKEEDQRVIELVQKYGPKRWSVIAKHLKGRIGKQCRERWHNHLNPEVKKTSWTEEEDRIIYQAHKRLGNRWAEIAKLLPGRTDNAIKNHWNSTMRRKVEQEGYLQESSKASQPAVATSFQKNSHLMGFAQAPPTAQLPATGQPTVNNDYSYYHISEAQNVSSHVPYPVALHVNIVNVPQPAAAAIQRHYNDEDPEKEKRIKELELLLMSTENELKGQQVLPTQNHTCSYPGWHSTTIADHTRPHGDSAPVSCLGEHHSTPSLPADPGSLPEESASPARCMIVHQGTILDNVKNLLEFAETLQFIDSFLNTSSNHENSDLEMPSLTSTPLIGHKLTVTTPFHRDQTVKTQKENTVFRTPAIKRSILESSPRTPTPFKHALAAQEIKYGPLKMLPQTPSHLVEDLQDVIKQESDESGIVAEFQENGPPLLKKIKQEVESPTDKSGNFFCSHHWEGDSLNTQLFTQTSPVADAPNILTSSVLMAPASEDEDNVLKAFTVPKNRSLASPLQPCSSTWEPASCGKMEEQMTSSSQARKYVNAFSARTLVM
Hepatocyte nuclear factor 4-alpha (Homo sapiens), sequence (P41235 whole entry, looked up, the tested form may be a part): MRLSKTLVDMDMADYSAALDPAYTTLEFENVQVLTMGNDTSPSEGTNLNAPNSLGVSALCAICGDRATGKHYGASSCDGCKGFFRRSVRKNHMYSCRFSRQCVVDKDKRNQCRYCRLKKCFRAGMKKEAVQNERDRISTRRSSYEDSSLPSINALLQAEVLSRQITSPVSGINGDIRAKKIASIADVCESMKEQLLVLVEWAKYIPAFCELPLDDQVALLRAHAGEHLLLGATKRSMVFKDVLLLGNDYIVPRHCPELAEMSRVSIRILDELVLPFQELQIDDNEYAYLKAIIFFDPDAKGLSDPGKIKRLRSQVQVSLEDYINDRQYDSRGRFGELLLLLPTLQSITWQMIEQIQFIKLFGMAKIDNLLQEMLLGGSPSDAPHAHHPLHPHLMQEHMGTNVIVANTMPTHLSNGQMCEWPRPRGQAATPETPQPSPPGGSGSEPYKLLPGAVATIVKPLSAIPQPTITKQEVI
Oxysterols receptor LXR-alpha (Homo sapiens), sequence (Q13133 whole entry, looked up, the tested form may be a part): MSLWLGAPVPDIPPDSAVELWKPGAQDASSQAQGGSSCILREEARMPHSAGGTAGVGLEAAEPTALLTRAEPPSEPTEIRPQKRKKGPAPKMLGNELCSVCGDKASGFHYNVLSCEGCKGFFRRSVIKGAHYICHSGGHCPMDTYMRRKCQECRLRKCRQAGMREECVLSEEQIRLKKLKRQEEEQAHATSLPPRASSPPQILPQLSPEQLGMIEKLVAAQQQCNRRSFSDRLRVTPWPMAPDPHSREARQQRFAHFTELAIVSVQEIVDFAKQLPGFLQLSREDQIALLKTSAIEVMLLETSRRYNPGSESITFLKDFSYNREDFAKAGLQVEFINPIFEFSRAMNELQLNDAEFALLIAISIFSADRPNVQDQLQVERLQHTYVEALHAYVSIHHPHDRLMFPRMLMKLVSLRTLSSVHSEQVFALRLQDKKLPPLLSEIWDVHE
Nuclear receptor subfamily 4 group A member 2 (Homo sapiens), sequence (P43354 whole entry, looked up): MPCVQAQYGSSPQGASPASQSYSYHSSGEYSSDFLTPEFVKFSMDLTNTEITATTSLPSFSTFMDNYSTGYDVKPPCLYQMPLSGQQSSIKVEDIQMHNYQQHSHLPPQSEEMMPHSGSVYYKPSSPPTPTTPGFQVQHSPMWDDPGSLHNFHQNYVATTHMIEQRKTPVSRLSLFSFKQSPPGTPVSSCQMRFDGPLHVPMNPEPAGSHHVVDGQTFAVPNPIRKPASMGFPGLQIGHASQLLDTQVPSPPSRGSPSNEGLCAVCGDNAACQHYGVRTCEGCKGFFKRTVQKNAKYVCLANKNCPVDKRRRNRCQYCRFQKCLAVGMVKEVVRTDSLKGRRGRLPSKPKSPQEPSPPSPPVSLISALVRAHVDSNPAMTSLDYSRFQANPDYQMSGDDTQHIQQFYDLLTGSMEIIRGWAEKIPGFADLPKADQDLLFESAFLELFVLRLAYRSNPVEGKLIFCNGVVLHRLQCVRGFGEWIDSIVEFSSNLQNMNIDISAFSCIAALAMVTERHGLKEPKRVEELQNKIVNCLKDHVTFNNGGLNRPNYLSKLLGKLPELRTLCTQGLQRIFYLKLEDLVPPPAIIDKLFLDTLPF

As for `CCOP(=S)(OCC)SCn1nnc2ccccc2c1=O`, the call in assay [1], in assay [3], in assay [4], in assay [6], in assay [8] and in assay [9] was inactive. Further, the outcome in assay [10], in assay [12], in assay [13], in [15], in assay [16] and in assay [17] was inactive. The AC50 is 26.5 µM (active) in assay [2]; 100 µM (active) in assay [5]; 58.6 µM (active) in assay [7]; 1.6 µM (active) in assay [11]; 10.7 µM (active) in assay [14].
Consider `c1ccc2c(c1)sc1ccccc12`, for which the outcome in [1], in assay [2], in [18], in assay [19], in [4] and in [6] was inactive. For the same compound, the result in assay [7], in assay [8], in assay [9], in assay [11], in [12] and in assay [13] was inactive. Besides, the outcome in assay [14], in assay [15], in [16] and in [17] was inactive.
In the case of `CCCCN(CCCC)N=O`, the outcome in [1], in assay [2], in assay [18], in [3], in assay [19] and in assay [6] was inactive. Besides, the compound was called inactive in [7], in [8], in assay [9], in assay [10], in [11] and in [12]. For the same compound, the call in [13], in [15], in assay [16] and in assay [17] was inactive.
With `ClC1=C(Cl)C2(Cl)C3C(Cl)C(Cl)CC3C1(Cl)C2(Cl)Cl` (centres undefined), the AC50 in assay [1] is 100 µM (active); in [2] it was 54.7 µM (active); in [11], 14.8 µM (active); in [15], 35.8 µM (active); in [16] it was 28.6 µM (active). Further, the result in assay [20], in assay [19], in [4], in assay [6], in assay [7] and in assay [8] was inactive. In addition, the outcome in assay [9], in assay [10], in [12] and in assay [13] was inactive.

Values taken from PubChem BioAssay (EPA / NIEHS).
